Molecules are shown by their SMILES. Records with an inconclusive call do not appear. Entries that show only a call come without a potency. Calls of active or inactive are those of the source. The call rests on the fitted dose curve; in most records, active means well fitted inhibition curve with a large enough effect; inconclusive means small, poorly fitted or top-dose-only effect; inactive means no such curve, though single readings can be large or run the other way.
Potency means the concentration at half of the fitted maximal effect.

The nature of this test: qHTS Screen of the MIPE 4.0 Collection Against Ewings Sarcoma (RDES) (AID 1259252). Further: nearly all actives have a fitted effect of over 35% in size. Conditions: RD-ES Ewing sarcoma viability, CellTiter-Glo, 48 h; series mostly up to 45.8 µM. The source says: There is a large unmet medical need for treatments for Ewing sarcoma, a pediatric sarcoma. We sought to identify compounds that inhibited Ewing sarcoma cells in vitro with the goal to then test promising drugs in two drug combinations in vitro to look for synergistic drug combinations. Promising combinations would then proceed to additional validation, including in vivo testing.
Using the NCATS developed oncology compound library called the Mechanism of Interrogation Plate (MIPE), four Ewing sarcoma cell lines were evaluated (TC32, TC71, RDES, EW8). Compounds, in a 12-point titration series, were incubated with cells for 48 hours and the read out was cell viability (CellTiter-Glo from Promega). These initial experiments were used to select appropriate concentrations of each single agent for subsequent two-drug matrix combinations such that the concentrations in the matrices would span both activity and non-activity.
Cells, in the log phase of growth, were seeded in 5 uL of RPMI plus 5% FBS, […] L-glutamine, 100 U/ml penicillin and 100 ug/ml streptomycin into 1536-well solid-bottom white tissue culture treated Greiner Bio One Plates (789173-F) using a MultiDrop Combi (Thermofisher Scientific) dispenser and a small sterile cassette. One column was media alone to be used as a :"no cells" control. The plates were then covered with sterilized stainless steel gasketed lids from Kalypsys. After allowing cells to attach for 4 hours, 23 nL of test compound or control (negative control DMSO and positive control 9.2 uM Bortezomib-final) were added from a 1536-well polypropylene compound source plate to each well using a 1536 head pin tool from Kalypsys. Cells were then incubated for 48 hours at 37C, 95% relative humidity and 5% CO2. After 48 hours, plates were removed from the incubator and 3 uL of CellTiter-Glo (Promega) was added using an Aurora Flying Reagent Dispenser Bioraptor. Plates were incubated at room temperature for 10 minutes prior to reading the luminescence on the Viewlux (PerkinElmer). The relative luciferase units are used to calculate the percent activity using the activity of DMSO in the cells and no cells columns for normalization of no inhibition and full inhibition respectively.
In general terms: qHTS replaces the single test concentration by a dilution series.
In the case of `Cc1ccnc2c1NC(=O)c1cccnc1N2C1CC1`, the Potency entry is “inactive”. The result for `O=c1oc2c(O)c(O)cc3c(=O)oc4c(O)c(O)cc1c4c23` reads “inactive”; that for `CNNCc1ccc(C(=O)NC(C)C)cc1`, “inactive”; that for `COc1cc2ncnc(Nc3cccc(Cl)c3)c2cc1OC`, 0.118 µM (active). The value for `CC(C)NCC(O)c1ccc(NS(C)(=O)=O)cc1` (stereo not given) was 5.9 µM (active); that for `COCCCOc1cc(C[C@@H](C[C@H](N)[C@@H](O)C[C@H](C(=O)NCC(C)(C)C(N)=O)C(C)C)C(C)C)ccc1OC` was “inactive”; that for `NC(=O)N1c2ccccc2CC(=O)c2ccccc21` was “inactive”. Turning to `COC(c1ccccc1)(c1ccccc1)[C@H](Oc1nc(C)cc(C)n1)C(=O)O`, the Potency result is “inactive”. The value for `Nc1nc(F)nc2c1ncn2[C@@H]1O[C@H](CO)[C@@H](O)[C@@H]1O` was 0.59 µM (active); that for `NC(=O)c1ccc2[nH]ccc2c1` was “inactive”; that for `Cc1onc(-c2ccccc2Cl)c1C(=O)N[C@@H]1C(=O)N2[C@@H]1SC(C)(C)[C@@H]2C(=O)O` was “inactive”.

As to `CCc1cc(C(N)=S)ccn1`, the Potency result is “inactive”.

For `Cn1c(=O)c2c(ncn2CC(O)CO)n(C)c1=O` (stereo not given), the Potency entry was “inactive”. Take `Nc1ccc(S(=O)(=O)Nc2ccccn2)cc1`: the Potency entry was “inactive”. With `O=C(N[C@H](CO)[C@H](O)c1ccc([N+](=O)[O-])cc1)C(Cl)Cl`, the Potency result was “inactive”. As to `COc1cc([C@@H]2c3cc4c(cc3[C@H](O)[C@H]3COC(=O)[C@H]23)OCO4)cc(OC)c1OC`, the Potency entry was “inactive”. The value for `CN(C)CCc1c[nH]c2ccc(CS(=O)(=O)N3CCCC3)cc12` was “inactive”. For `NC(N)=NC(N)=NCCc1ccccc1`, the Potency is 11.8 µM (active).

Turning to `CC1=C(C(=O)O)N2C(=O)[C@@H](NC(=O)C(N)c3ccccc3)[C@H]2SC1` (stereo not given in full), the Potency result was “inactive”.

On to `Cc1ccc(S(=O)(=O)N[C@@H](Cc2ccccc2)C(=O)CCl)cc1`, for which the Potency is 26.4 µM (active). The value for `OC(Cn1cncn1)(Cn1cncn1)c1ccc(F)cc1F` was “inactive”; that for `CC(N)C12CC3CC(CC(C3)C1)C2` (stereo not given) was “inactive”. The value for `Cc1cccc(N(C)C(=S)Oc2ccc3ccccc3c2)c1` was “inactive”; that for `Oc1c(Cl)cc(Cl)c2cccnc12` was 13.2 µM (active).

In the case of `Clc1ccccc1CN1CCc2sccc2C1`, the Potency entry was “inactive”. With `CC1CC2C3CCC4=CC(=O)C=C[C@]4(C)[C@@]3(F)[C@@H](O)C[C@]2(C)[C@@]1(O)C(=O)CO` (stereo not given in full), the Potency entry was “inactive”.

In the case of `CCN[C@H]1C[C@H](C)S(=O)(=O)c2sc(S(N)(=O)=O)cc21`, the Potency entry was “inactive”. The value for `Cc1ncc([N+](=O)[O-])n1CCO` was “inactive”; that for `N=C(N)c1ccc(OCCCCCOc2ccc(C(=N)N)cc2)cc1` was 18.7 µM (active); that for `O=c1cc(O)c(Cl)c[nH]1` was “inactive”. The value for `Nc1nc(=S)c2[nH]cnc2[nH]1` was 0.935 µM (active); that for `CCc1c2c(nc3ccc(OC(=O)N4CCC(N5CCCCC5)CC4)cc13)-c1cc3c(c(=O)n1C2)COC(=O)[C@]3(O)CC` was 0.332 µM (active).

For the compound `COc1nc(N)nc2c1ncn2[C@@H]1O[C@H](CO)[C@@H](O)[C@@H]1O`, the Potency is 20.9 µM (active). The result for `CO[C@@]12[C@H](COC(N)=O)C3=C(C(=O)C(C)=C(N)C3=O)N1C[C@@H]1N[C@@H]12` reads 0.0332 µM (active); that for `CCN(C)C(=O)Oc1cccc([C@H](C)N(C)C)c1`, “inactive”; that for `COc1cnc(NS(=O)(=O)c2ccc(N)cc2)nc1`, “inactive”.

For the compound `CCCCS(=N)(=O)CCC(N)C(=O)O` (stereo not given), the Potency was 14.8 µM (active). The result for `CCCc1nc(C)c2c(=O)[nH]c(-c3cc(S(=O)(=O)N4CCN(CC)CC4)ccc3OCC)nn12` reads 7.43 µM (active); that for `Nc1nc(N)c2nc(CNc3ccc(C(=O)NC(CCC(=O)O)C(=O)O)cc3)cnc2n1` (stereo not given), 0.0166 µM (active). With `COC(=O)Nc1nc2ccc(Sc3ccccc3)cc2[nH]1`, the Potency is 1.66 µM (active).

The values are drawn from PubChem BioAssay (NCATS).
